Source: PubChem BioAssay
RECQ1 helicase = blocks DNA unwinding by human RECQ1; AID 2549; 240,000 compounds, 0.54% hits; P46063; RECQ1 DNA unwinding, red fluorescence kinetic read; Potency, µM (doses to about 57.3 µM), inactives show at the highest dose activity, negative = inhibition, most hits filed as inhibitors;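 further: plate controls were vehicle for no effect and no enzyme for full effect; nearly all actives have a fitted effect of over 30% in size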
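RECQ1T1 50 nM; forked duplex (20 bp + 30-nt ss tails) 200 nM, ATP 2 mM final; pH 8.0, 2 mM MgCl2, 2.5 ug/ml poly(dI-dC); 15 min compound preincubation; discontinuous kinetic read over 2 h at RT.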
APEX1 inh = blocks human APE1 abasic DNA cleavage | recombinant APE1, TAMRA/BHQ-2 abasic DNA cleavage fluorescence | 350,000 compounds, 0.35% hits | Potency, µM (series often up to 65.8 µM), inactives show at the highest dose activity change, negative = inhibition, hits mostly inhibitors | AID 2517 | P27695;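 further: plate controls were vehicle for no effect and reference inhibitor for full effect; nearly all actives have a fitted effect of over 55% in size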
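Measures dequenching upon AP-site incision of a 5'-TAMRA/3'-BHQ-2 THF-containing duplex, 50 nM; human APE1 0.75 nM after 15 min room-temperature exposure to compound; kinetic three-point read at one-minute spacing.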
TDP1 inh = blocks human tyrosyl-DNA phosphodiesterase 1 | recombinant TDP1, AlphaScreen DNA substrate cleavage | Potency, µM (titrated, usually from 130 µM), without a hit: top-dose activity change, negative = inhibition, most hits filed as inhibitors | 350,000 compounds, 0.28% hits; further: nearly all actives have a fitted effect of over 40% in size
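Recombinant human Tdp1 (E. coli-expressed, 1 nM final) preincubated with compounds 15 min at room temperature, then 5'-biotin/3'-phosphotyrosine-FITC DNA substrate (15 nM final) added for 5 min. AlphaScreen beads (10 ug/ml final) added 10 min; cleavage lowers signal.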
BLM inh = blocks DNA unwinding by human BLM helicase; recombinant BLM DNA unwinding, fluorescence dequenching; Potency, µM (series often up to 56.1 µM), for inactives: at the highest dose activity change, negative = inhibition, usual class: inhibitors; P54132; 350,000 compounds, 0.2% hits; AID 2528;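 further: plate controls were vehicle for no effect and no enzyme for full effect; nearly all actives have a fitted effect of over 35% in size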
KDM4E inh = JMJD2E (human) inhibition; Potency, µM (doses to about 57.1 µM), for the others: at the top dose activity change, negative = inhibition, hits mostly inhibitors; 230,000 compounds, 1.6% hits; JMJD2E catalytic domain, FDH-coupled NADH fluorescence (FDH is formaldehyde dehydrogenase);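 further: 0% = wells with enzyme and -100% = buffer wells without enzyme; nearly all actives have a fitted effect of over 50% in size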
GCN5L2 inh = GCN5L2 (KAT2A) acetyltransferase inhibition; Potency, µM (doses to about 58.9 µM), without a hit: at the highest dose activity change, negative = inhibition, most hits filed as inhibitors; GCN5L2 HAT assay, ThioGlo1 CoA-SH fluorescence; AID 504327; 390,000 compounds, 0.21% hits
Target sequence (Q92830 whole entry, looked up): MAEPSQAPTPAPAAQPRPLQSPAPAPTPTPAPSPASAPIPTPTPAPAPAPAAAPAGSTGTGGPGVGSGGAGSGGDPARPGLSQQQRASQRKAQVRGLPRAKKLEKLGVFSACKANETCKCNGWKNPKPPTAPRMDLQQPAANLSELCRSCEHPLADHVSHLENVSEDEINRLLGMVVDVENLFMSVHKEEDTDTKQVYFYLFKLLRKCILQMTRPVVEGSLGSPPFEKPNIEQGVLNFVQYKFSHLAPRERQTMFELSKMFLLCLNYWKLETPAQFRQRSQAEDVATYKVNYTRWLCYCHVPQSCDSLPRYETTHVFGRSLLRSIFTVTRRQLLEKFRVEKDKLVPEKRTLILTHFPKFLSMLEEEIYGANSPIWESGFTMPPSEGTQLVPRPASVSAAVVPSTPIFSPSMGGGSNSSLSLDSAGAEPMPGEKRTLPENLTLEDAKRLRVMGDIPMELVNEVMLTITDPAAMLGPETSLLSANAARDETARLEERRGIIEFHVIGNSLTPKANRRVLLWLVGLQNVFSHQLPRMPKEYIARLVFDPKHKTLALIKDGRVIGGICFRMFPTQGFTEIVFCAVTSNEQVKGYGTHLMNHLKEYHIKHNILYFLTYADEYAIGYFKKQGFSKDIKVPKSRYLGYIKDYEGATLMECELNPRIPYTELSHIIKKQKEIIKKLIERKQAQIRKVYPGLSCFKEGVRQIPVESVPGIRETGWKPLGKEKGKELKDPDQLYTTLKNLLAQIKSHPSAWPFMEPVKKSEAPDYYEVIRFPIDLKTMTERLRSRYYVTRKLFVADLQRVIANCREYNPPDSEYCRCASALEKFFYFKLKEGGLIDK
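GCN5L2 (20nM final) in 50mM HEPES, 0.1mM EDTA pH 7.5, 0.01% Tween-20 was preincubated 15 min at room temperature with compound, then given ThioGlo1 (50uM), H3(1-25) peptide (75uM) and acetyl-CoA (70uM); CoA-thiol fluorescence (Ex340/Em540) was read at 0 and 20 min.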
Starred values were filed as active, the others as inactive; [ ] = another dose, or the depositor's remark. The sample as a whole holds a higher share of hits than the screen did. Unless noted, the call rests on the fitted dose curve; in most records, active means well fitted curve in the direction sought with a large enough effect; inconclusive means small, poorly fitted or top-dose-only effect, or another doubt; inactive means no such curve, though single readings can be large; an effect the other way counts as inactive or inconclusive. Unless noted, on the % scale 0 is the no-effect control and ±100 the full control effect; potency means the concentration at half of the fitted maximal effect.

Screening CCNC(=S)NNc1nncc2ccccc12 returned RECQ1 helicase -2%, APEX1 inh -2%, TDP1 inh -3%, BLM inh -3%, KDM4E inh -10% and GCN5L2 inh 1%.
Screening Oc1cc2c(cc1O)[C@H](c1ccccc1)CNCC2 returned RECQ1 helicase inactive, APEX1 inh -4%, TDP1 inh 22%[56.1 µM], BLM inh 1% and KDM4E inh 14µM*.
COc1cccc(/C=N/NC(=O)c2c(-c3ccccc3)noc2C)c1O was read as RECQ1 helicase -4%, APEX1 inh -4%, TDP1 inh 5%, BLM inh -2%, KDM4E inh 32µM* and GCN5L2 inh -21%.
Cc1cc(C)n(Cc2ccc(C(=O)O)cc2)n1 was read as RECQ1 helicase -7%, APEX1 inh 2%, TDP1 inh 3%, BLM inh -2%, KDM4E inh 1% and GCN5L2 inh 0%.
Screening O=C(COc1ccc2c(c1)oc(=O)c1ccccc12)N[C@@H](Cc1c[nH]c2ccccc12)C(=O)O returned APEX1 inh -14%, BLM inh -3% and GCN5L2 inh 25µM*.
COc1cc(/C=C(/C#N)C(=O)Nc2ccccc2)ccc1OCc1ccc(C(=O)O)cc1 was read as RECQ1 helicase -2%, APEX1 inh -4%, TDP1 inh -13%, BLM inh -4%, KDM4E inh -25% and GCN5L2 inh -17%.
Cc1ccc(S(=O)(=O)N2CCN(c3nc(-c4cncnc4)nc4ccccc34)CC2)cc1 was read as TDP1 inh 3%.
`O=C(CCN1CCN(c2ccccc2)CC1)N/N=C/c1ccc(O)c(O)c1O` gave RECQ1 helicase inactive, APEX1 inh 2%, TDP1 inh 0%, BLM inh 11µM*, KDM4E inh -6% and GCN5L2 inh -22%.
OC[C@H](S)CS was read as TDP1 inh 13µM*, BLM inh 6% and GCN5L2 inh inconclusive.
`COc1ccc(C2Nc3ccccc3C(=O)N2Cc2ccccn2)cc1COc1ccc(NC(C)=O)cc1` (stereo unspecified) gave TDP1 inh -11%.
`C=Cc1cc(F)c(S(=O)(=O)N2CCN(S(=O)(=O)c3ccc4c(c3)OCCO4)CC2)cc1F` gave TDP1 inh 1%.
